The values that follow come from PubChem BioAssay AID1986 (Sanford-Burnham Center for Chemical Genomics, 2009).

The nature of the test: cell-free HIV fusion peptide-binding blockers – biochemical, uHTS, fluorescence dequenching, primary screen (AID 1986). The conditions noted are these: 30 min, stronger effect = higher value.
Setting [1] is: measured here: repeat confirmation average inhibition, at 18.6 µM.

Each structure is given as a SMILES string. In all, about 290,000 compounds went through this assay and about 890 (0.31%) were called active. No stated cut-off is given here; in the data, active means inhibition mostly above about 52% (no sharp cut-off); inactive means mostly below about 76%. Shown is part of a subset that was picked to be rich in actives.

Usually inhibition stands for the change of the read-out against control, counted positive when it falls. Consider `O=C(CNC(=O)c1ccccc1Br)N/N=C/c1cccnc1`, for which, under “at 20 µM”, the inhibition is 0.5% (inactive). The same measure, in the same setting: as for `Cn1c(=O)n(C)c2cc(/C=N/NC(=O)c3ccncc3)ccc21`, the figure is 1.3% (inactive).

On to `COc1ccc(O)c(/C=C2/SC(=S)N(Cc3ccccc3)C2=O)c1`, for which the inhibition runs as follows: (at 20 µM) 68.8% (active); under setting [1], 51%. Turning to `O=C(Nc1ccncc1)C1CC1c1ccccc1` (stereo not given), the inhibition (at 20 µM) was -0.2% (inactive).

As to `CCc1ccc(-c2cc3c(=O)n(CC(=O)NCCN4CCCCC4C)nc(C)n3n2)cc1` (stereo not given), the inhibition (at 20 µM) was -0.3% (inactive). Same read-out and setting: under `O=C(/C=C/Nc1cccc(F)c1)c1ccco1` stands 1.5% (inactive); under `CN(C)N1C(N)=C(C#N)C(c2cccs2)C2=C1CC(C)(C)CC2=O` (stereo not given), -0.7% (inactive); under `C/C(CC(=O)Nc1ccc(Cl)c(C(F)(F)F)c1)=N\NC(=O)c1ccccc1O`, 26.3% (inactive). Same read-out and setting: under `O=C(CC1Nc2cccc3cccc(c23)NC1=O)Nc1ccccc1` (stereo not given) stands 57.7% (active); under `COC(=O)N=Nc1c(O)[nH]c2ccc(Br)cc12`, -0.3% (inactive). The same measure, in the same setting: under `CCN(CC)CCN(Cc1cc2cc3c(cc2[nH]c1=O)OCCO3)C(=S)NC` stands 2.5% (inactive); under `N#Cc1cccc(NC(=O)CSc2ccc3c4c(cccc24)C(=O)c2ccccc2-3)c1`, 74.2% (active). Turning to `COc1ccccc1-n1c(C)cc(/C=C2/C(=N)N3C(=NC2=O)SN=C3S(C)(=O)=O)c1C`, the inhibition is 58.1% (inactive) (at 20 µM) and 36.2% under setting [1]. In the case of `COc1ccc(Br)cc1/C=c1\sc2nc(-c3ccco3)nn2c1=O`, where the note is “at 20 µM”, the inhibition was 56.1% (active). As to `O=C(O)CCCCCNC(=O)c1ccc(C(=O)NCCCCCC(=O)O)cc1`, the inhibition (at 20 µM) is 0.3% (inactive). The same measure, in the same setting: under `CCOc1ccc(NC(=O)CSc2nc3ccsc3c(=O)n2CCC(=O)O)cc1` stands 2.5% (inactive); under `Cc1ccc(C(=O)N2CCCC(Nc3cccc(F)c3)C2)cc1N1CCNC1=O` (stereo not given), 0% (inactive); under `CCS(=O)(=O)Nc1cccc(C2=NN(S(C)(=O)=O)C(c3cccs3)C2)c1` (stereo not given), 0.5% (inactive). `Cn1c(CCNC(=O)C(C)(C)C)nc2ccccc21`: the inhibition (at 20 µM) was 1.8% (inactive). On the same count and under the same terms, as for `Cc1ccc(C)n1C(Cc1ccccc1)C(=O)O` (stereo not given), the figure is 67.3% (active); as for `CCOc1ccc(Br)cc1S(=O)(=O)N1CCC(C(N)=O)CC1`, -0.7% (inactive). Still for that read-out and setting: as for `Cc1cc(/C=C(\C#N)c2nc3ccccc3[nH]2)c(C)n1C`, the figure is 54% (active); as for `CC(C)NC(=O)CSc1nnc(-c2ccc(S(=O)(=O)N3CCCC3)cc2)n1CC1CCCO1` (stereo not given), -1.1% (inactive). Still for that read-out and setting: as for `COc1ccc(CCNC2CC(=O)N(CCc3ccccc3)C2=O)cc1` (stereo not given), the figure is 0.5% (inactive); as for `C(=N\NC1=Nc2cccc3cccc1c23)/c1ccccc1`, 20.5% (inactive). For `O=C1NC(=S)S/C1=C\c1ccc(SCc2ccccc2)o1`, the inhibition was 72.3% (inactive) (at 20 µM) and 15.9% under setting [1]. With `CCC1=NN2C(=N)/C(=C\c3cccn3-c3c(C)cccc3C)C(=O)N=C2S1`, for the setting “at 20 µM”, the inhibition is 25.7% (inactive). On to `COCCN(CCOC)Cc1c(O)ccc2c1O/C(=C\c1ccco1)C2=O`, for which the inhibition runs as follows: (at 20 µM) 50.4% (active); under setting [1], 78.9%. In the same order, the values of `O=C1OC(c2cccs2)=N/C1=C/c1ccc(-c2cccc(C(=O)O)c2)o1` are 53% (inactive) and 13.5%. For the molecule `CCCCCCc1cc2cc(-c3nnc(-c4ccccc4O)o3)c(=O)oc2cc1O`, the inhibition was 65.1% (inactive) (at 20 µM) and 47.7% under setting [1].

Consider `CCOC(=O)C1=C(O)/C(=C/c2cc(OC)c(O)c(OC)c2)SC1=Nc1ccc(OC)cc1`, for which the inhibition (at 20 µM) was 32.3% (inactive). With `N=C1/C(=C\c2coc3ccccc3c2=O)C(=O)N=C2SC(c3ccncc3)=NN12`, the inhibition (at 20 µM) is 146% (inactive). On the same count and under the same terms, as for `COc1ccc(-c2nc(NC(=O)C3CC(=O)N(c4ccc5c(c4)OCCO5)C3)sc2C)cc1` (stereo not given), the figure is 2.7% (inactive); as for `CC1=CC2=NC(=O)/C(=C\c3cc(C)n(-c4ccccc4F)c3C)C(=N)N2O1`, 3.2% (inactive); as for `Cc1ccc(CSc2nnc(SCC(=O)N/N=C/C=C/c3ccco3)s2)cc1`, 46.7% (inactive). Same read-out and setting: as for `Cc1ccc(S(=O)(=O)/N=C2/NC(=O)/C(=C\c3ccco3)S2)cc1`, the figure is -3.4% (inactive); as for `CCOC(=O)c1ccc(N2C(=O)c3n[nH]c(-c4ccco4)c3C2c2ccc([N+](=O)[O-])cc2)cc1` (stereo not given), 60.1% (active). Regarding `Cc1ccc(C)c(NC(=O)c2ccccc2NS(=O)(=O)c2cc([N+](=O)[O-])ccc2C)c1`, where the note is “at 20 µM”, the inhibition was 47.1% (inactive).

In the case of `CCOc1cc(/C=C2/C(=N)N3C(=NC2=O)SN=C3S(C)(=O)=O)ccc1OC(=O)c1ccco1`, the inhibition (at 20 µM) is 44.6% (inactive). On the same count and under the same terms, under `CC(C)CSC1=NSC2=NC(=O)/C(=C\c3coc4ccccc4c3=O)C(=N)N12` stands 148% (inactive).

On to `CC(C(=O)Nc1ccc(O)cc1C(=O)O)N1C(=O)/C(=C\c2cccs2)SC1=S` (stereo not given), for which the inhibition runs as follows: (at 20 µM) 50.1% (inactive); under setting [1], 46.3%.

For `CCN(CC)c1ccc(/C=C/c2cccc[n+]2C)c(OC)c1`, the inhibition was 77.3% (active) (at 20 µM) and 63.6% under setting [1]. Regarding `COC(=O)N=Nc1c(O)n(Cc2ccccc2)c2ccccc12`, where the note is “at 20 µM”, the inhibition was -1.9% (inactive). Same read-out and setting: under `Cc1ccc(Sc2ccc(/C=C3/C(=O)NN(c4ccccc4)C3=O)o2)cc1` stands 9.4% (inactive). Still for that read-out and setting: under `O=C(Nc1cc(S(=O)(=O)N2CCCCC2)ccc1O)c1ccccc1NS(=O)(=O)c1ccc(F)c(F)c1` stands 62.7% (active). `Cc1cc(C)c(S(=O)(=O)/N=C2\C=C(NS(=O)(=O)c3ccccc3)C(=O)c3ccccc32)c(C)c1`: the inhibition was 68.3% (inactive) (at 20 µM) and 42.3% under setting [1].
